ChEMBL document CHEMBL3988442, “University of Dundee, Small-Polar-MMV Screening Library” (2021)

Columns and labels:
[1] = biological target: T1, Aspartate--tRNA(Asp/Asn) ligase (Mycobacterium tuberculosis (strain ATCC 25618 / H37Rv)) (UniProt P9WFW3); assay: Assay for Asp RNA synthetase-1 from Mycobacterium tuberculosis; format: functional; set-up: scale not given: direction of the effect not stated beside the values; settings: 30 µM; further: in the data most compounds retested in dose-response had high values
T1 sequence (whole entry): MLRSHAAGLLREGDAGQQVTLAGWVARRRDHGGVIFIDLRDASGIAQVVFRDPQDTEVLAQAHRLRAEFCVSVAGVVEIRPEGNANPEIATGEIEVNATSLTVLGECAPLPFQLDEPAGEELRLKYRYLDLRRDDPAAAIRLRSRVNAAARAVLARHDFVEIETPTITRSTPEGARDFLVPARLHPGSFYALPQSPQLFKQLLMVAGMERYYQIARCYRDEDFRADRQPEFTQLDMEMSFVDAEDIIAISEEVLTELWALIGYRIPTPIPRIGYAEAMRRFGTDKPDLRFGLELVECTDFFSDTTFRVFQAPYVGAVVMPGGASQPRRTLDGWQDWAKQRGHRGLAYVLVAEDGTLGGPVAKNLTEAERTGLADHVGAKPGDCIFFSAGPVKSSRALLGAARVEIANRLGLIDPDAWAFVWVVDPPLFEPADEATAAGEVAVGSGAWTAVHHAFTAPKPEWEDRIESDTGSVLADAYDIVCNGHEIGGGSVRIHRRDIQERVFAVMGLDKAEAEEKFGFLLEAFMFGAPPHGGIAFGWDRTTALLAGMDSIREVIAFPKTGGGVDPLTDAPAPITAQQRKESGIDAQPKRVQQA

[2] = biological target: Shiga toxin 2 (Escherichia coli O157:H7) (UniProt P09385+P09386); assay: E. coli 0.157:H7 Shiga Toxin SOP - stx2 screening assay; format: functional; set-up: scale not given: direction of the effect not stated beside the values; settings: 30 µM

Structure (SMILES): COc1cccc(CCC2CCCN(C(=O)C3=NN(C)C(=O)CC3)C2)c1 (configuration not stated)
- Percent Effect [1]: 1.75%
- Percent Effect [2]: -7.25%

Structure (SMILES): CN(C)CCOCC1CN(C(=O)[C@H]2CCCO2)Cc2ccnn2C1 (some centres not stated)
- Percent Effect [1]: 0.379%
- Percent Effect [2]: -15.2%

Structure (SMILES): O[C@H]1CCN(Cc2ccoc2)[C@H]1Cc1cccnc1
- Percent Effect [1]: 6.58%
- Percent Effect [2]: -6%

Structure (SMILES): c1ccc(OCC2CC3(CCN(c4ncccn4)CC3)CO2)nc1 (configuration not stated)
- Percent Effect [1]: 4.62%
- Percent Effect [2]: -0.916%

Structure (SMILES): Cc1noc([C@H]2CC[C@@H]3[C@@H](CCN3S(C)(=O)=O)O2)n1
- Percent Effect [1]: 2.38%
- Percent Effect [2]: -3.33%

Structure (SMILES): CN(C)C(=O)COC[C@]12COC[C@H]1CN(CC1CCC1)C2
- Percent Effect [1]: -8.17%
- Percent Effect [2]: -9.5%

Structure (SMILES): CN1Cc2c(C(=O)Nc3cccnc3)ncn2-c2ccccc2S1(=O)=O
- Percent Effect [1]: -2.67%
- Percent Effect [2]: 6.47%

Structure (SMILES): Cc1ccsc1[C@@H]1CCN(C(=O)CCC(=O)N2CCCCCC2)C[C@H]1O
- Percent Effect [1]: -0.418%
- Percent Effect [2]: -23.3%

Structure (SMILES): Cc1ncsc1C(=O)N(C)Cc1ccncc1
- Percent Effect [1]: -4.5%
- Percent Effect [2]: 27.3%

Structure (SMILES): Cc1nc(CN2CCc3nn(C(C)C)c(=O)cc3C2)oc1C
- Percent Effect [1]: 7%
- Percent Effect [2]: 0.318%

Structure (SMILES): CCN(Cc1ccc(OC)c(F)c1)C(=O)c1ccc(C)[nH]c1=O
- Percent Effect [1]: -0.589%
- Percent Effect [2]: 30.6%

Structure (SMILES): Cc1noc(C2CCCN(C(=O)c3ccc(Br)o3)C2)n1 (configuration not stated)
- Percent Effect [1]: -2.54%
- Percent Effect [2]: -8.47%

Structure (SMILES): O=C(c1cccnc1)N1C[C@@H]2CC[C@H](C1)N(Cc1cc(F)ccc1F)C2
- Percent Effect [1]: 5.92%
- Percent Effect [2]: 1.2%

Structure (SMILES): CC(C)(C)c1nc(CN2CCC(c3nc4cc(Cl)ccc4o3)CC2)no1
- Percent Effect [1]: -2.4%
- Percent Effect [2]: -14.9%

Structure (SMILES): CC(=O)N1[C@@H](C(=O)NCC2CC2)C[C@@H]2CN(Cc3ccco3)C[C@@H]21
- Percent Effect [1]: 0.523%
- Percent Effect [2]: -11.8%

Structure (SMILES): CC(NC(=O)COc1nc(C(C)(C)C)no1)c1ccco1 (configuration not stated)
- Percent Effect [1]: -2.04%
- Percent Effect [2]: 16.4%
